What all share (assay): DAPPL (digital affinity profiling via proximity ligation, sequencing); 10 mM Tris-HCl pH 7.5, 50 mM NaCl, 1 mM DTT, 4% glycerol, room temperature, 30 min; GST-TFs on glutathione beads, 16-mer random dsDNA library, 0.1% formaldehyde crosslink after washing; high values mean tight binding
One assay addresses T1, ELK1 (Homo sapiens, UniProt P19419 1-428).
T1 sequence: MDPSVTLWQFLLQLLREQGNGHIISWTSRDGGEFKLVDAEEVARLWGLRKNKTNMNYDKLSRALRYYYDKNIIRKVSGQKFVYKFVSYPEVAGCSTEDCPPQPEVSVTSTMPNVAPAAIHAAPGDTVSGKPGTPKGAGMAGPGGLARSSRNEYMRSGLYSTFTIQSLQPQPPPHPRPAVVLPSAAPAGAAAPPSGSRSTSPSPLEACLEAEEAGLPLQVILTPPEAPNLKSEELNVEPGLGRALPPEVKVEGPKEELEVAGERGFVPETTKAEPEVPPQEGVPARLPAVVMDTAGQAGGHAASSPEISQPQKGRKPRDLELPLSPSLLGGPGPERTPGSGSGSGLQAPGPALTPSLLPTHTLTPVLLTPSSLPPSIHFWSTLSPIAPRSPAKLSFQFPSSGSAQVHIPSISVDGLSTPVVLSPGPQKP
Conditions: protein: recombinant; tags: N-terminal GST; dsDNA, one strand shown. In outline: (§1)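 Human transcription factors were made in yeast as GST fusions, captured on glutathione beads and barcoded with DNA. With a tag-only sample included, the pool was incubated with 200 nmole of a random double-stranded 16-mer DNA library in Tris/NaCl/DTT/glycerol buffer at room temperature for 30 min, then crosslinked with 0.1% formaldehyde after washing, ligated by proximity, amplified and sequenced. For binding signal, each hexamer's read frequency for a factor is divided by its frequency for the tag-only sample.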

In a further assay the target is T2, GABPA (Homo sapiens, UniProt Q06546 1-454).
T2 sequence: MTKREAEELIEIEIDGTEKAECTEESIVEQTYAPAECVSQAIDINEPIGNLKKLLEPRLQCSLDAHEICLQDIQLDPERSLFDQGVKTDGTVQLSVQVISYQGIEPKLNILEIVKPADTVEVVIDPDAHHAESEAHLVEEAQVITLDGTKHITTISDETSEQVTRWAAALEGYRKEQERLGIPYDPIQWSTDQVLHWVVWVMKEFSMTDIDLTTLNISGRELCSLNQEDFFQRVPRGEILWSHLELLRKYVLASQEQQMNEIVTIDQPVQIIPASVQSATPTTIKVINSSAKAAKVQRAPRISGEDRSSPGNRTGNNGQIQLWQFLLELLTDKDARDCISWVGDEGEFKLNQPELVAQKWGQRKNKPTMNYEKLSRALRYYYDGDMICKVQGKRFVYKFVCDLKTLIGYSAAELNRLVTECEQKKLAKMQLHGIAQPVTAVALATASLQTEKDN
The note with it: protein: recombinant; tags: N-terminal GST; dsDNA, one strand shown. In outline: as §1

The target of another assay is ELF1 (Homo sapiens, UniProt P32519 1-619). The note with it: protein: recombinant; tags: N-terminal GST; dsDNA, one strand shown. In outline: as §1
ELF1, sequence (P32519 whole entry): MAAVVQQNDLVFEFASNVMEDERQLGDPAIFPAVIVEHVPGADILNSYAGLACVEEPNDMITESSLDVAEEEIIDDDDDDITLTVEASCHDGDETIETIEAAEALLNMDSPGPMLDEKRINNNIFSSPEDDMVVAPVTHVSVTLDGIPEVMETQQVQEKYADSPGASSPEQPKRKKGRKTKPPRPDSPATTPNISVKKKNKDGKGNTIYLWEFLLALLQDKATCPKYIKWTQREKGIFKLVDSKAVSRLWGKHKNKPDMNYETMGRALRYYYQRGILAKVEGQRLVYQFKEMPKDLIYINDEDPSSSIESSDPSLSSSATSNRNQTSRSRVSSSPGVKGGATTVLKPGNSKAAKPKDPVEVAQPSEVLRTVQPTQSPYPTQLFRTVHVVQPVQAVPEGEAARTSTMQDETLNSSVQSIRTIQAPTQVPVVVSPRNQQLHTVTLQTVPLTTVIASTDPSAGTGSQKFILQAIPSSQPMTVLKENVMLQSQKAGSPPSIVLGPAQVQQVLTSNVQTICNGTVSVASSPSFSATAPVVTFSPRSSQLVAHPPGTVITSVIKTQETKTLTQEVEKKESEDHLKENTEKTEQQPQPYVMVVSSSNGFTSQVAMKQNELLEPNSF
Another assay concerns the target SPI1 (Homo sapiens, UniProt P17947 1-270). Conditions: protein: recombinant; tags: N-terminal GST; dsDNA, one strand shown. In outline:
as §1

A further assay has as its target HSF1 (Homo sapiens, UniProt Q00613 1-529). The note with it: protein: recombinant; tags: N-terminal GST; chain copies: 3; dsDNA, one strand shown. The essentials:
as §1

The next assay concerns the target ELF4 (Homo sapiens, UniProt Q99607 1-663). Conditions: protein: recombinant; tags: N-terminal GST; dsDNA, one strand shown. In outline: as §1
In a further assay the target is T3, ELK4 (Homo sapiens, UniProt P28324-2 1-405).
T3 sequence: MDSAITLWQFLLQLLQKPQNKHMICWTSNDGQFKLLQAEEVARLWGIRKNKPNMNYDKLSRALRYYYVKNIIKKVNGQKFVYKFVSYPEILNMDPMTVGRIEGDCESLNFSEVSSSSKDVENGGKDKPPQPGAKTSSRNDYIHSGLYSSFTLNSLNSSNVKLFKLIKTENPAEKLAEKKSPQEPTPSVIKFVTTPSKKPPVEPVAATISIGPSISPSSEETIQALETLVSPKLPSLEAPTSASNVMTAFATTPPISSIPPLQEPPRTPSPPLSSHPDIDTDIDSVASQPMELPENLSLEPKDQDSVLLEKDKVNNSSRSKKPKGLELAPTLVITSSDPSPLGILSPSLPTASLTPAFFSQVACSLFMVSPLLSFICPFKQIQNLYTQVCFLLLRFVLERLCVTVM
Conditions: protein: recombinant; tags: N-terminal GST; dsDNA, one strand shown. In outline:
as §1

In a further assay the target is T4, ETV2 (Homo sapiens, UniProt O00321 1-342).
T4 sequence: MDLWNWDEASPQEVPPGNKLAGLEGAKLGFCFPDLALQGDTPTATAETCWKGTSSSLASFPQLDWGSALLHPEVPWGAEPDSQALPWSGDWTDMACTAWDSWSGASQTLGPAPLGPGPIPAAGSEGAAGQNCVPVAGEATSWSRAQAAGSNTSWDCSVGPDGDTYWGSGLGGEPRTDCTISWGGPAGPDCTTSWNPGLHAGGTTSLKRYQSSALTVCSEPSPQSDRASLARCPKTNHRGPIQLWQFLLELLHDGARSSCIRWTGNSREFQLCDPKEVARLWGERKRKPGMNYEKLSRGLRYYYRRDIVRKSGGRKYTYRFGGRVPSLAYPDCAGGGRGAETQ
Conditions: protein: recombinant; tags: N-terminal GST; dsDNA, one strand shown. In outline: as §1

For the next assay, the target named is T5, ELF3 (Homo sapiens, UniProt P78545 1-371).
T5 sequence: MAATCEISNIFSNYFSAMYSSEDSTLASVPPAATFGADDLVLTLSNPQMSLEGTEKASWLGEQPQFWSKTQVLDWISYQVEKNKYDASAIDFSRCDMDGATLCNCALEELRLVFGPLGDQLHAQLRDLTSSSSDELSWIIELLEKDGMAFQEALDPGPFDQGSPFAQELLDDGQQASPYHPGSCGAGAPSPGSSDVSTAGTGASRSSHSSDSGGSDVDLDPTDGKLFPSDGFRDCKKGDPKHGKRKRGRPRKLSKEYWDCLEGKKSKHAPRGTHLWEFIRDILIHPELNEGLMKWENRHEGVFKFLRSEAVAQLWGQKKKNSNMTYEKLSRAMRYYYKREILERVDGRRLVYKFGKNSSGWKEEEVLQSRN
Conditions: protein: recombinant; tags: N-terminal GST; dsDNA, one strand shown. In outline: as §1

HSF1, sequence (Q00613 whole entry): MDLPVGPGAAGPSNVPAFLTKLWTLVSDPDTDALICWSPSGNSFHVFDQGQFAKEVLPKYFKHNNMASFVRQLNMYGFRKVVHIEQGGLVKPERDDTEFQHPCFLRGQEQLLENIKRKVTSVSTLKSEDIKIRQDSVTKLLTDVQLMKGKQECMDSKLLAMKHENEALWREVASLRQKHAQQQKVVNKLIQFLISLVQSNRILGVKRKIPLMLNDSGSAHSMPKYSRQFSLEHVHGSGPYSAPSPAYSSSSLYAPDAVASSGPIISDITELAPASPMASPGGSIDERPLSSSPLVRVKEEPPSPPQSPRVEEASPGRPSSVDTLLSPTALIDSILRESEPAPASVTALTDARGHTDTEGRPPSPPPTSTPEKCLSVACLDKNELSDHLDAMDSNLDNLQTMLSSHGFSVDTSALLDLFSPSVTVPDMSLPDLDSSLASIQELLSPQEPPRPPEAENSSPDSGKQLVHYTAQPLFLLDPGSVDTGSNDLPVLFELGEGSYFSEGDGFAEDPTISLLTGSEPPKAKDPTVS
ELF4, sequence (Q99607 whole entry): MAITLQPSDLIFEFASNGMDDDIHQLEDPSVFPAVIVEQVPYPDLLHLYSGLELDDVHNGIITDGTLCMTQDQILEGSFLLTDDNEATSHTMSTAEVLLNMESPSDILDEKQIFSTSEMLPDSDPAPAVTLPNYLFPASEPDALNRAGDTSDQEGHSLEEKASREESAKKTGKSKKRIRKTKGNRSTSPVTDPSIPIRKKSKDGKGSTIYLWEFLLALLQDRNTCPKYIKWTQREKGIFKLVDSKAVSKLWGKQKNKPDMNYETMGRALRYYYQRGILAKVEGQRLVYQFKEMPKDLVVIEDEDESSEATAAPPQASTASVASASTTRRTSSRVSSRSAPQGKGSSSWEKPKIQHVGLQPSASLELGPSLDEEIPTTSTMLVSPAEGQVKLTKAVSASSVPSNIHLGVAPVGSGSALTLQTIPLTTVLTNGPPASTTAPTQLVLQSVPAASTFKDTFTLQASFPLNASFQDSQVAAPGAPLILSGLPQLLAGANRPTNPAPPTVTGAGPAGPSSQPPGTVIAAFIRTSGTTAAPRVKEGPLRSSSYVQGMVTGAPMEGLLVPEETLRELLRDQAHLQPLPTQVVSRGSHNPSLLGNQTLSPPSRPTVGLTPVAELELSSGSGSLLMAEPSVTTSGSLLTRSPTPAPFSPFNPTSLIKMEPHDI

As to AGAATA, the binding signal with ELK1 is 1.04 fold enrichment (6-mer frequency, TF over GST control); with GABPA it was 1 fold enrichment (6-mer frequency, TF over GST control); with ELF1, 1.01 fold enrichment (6-mer frequency, TF over GST control); with SPI1 it was 1 fold enrichment (6-mer frequency, TF over GST control); in the assay with HSF1, 2.32 fold enrichment (6-mer frequency, TF over GST control); in the assay with ELF4, 1.06 fold enrichment (6-mer frequency, TF over GST control). Also, the binding signal with ELK4 is 1.02 fold enrichment (6-mer frequency, TF over GST control); with ETV2, 1.07 fold enrichment (6-mer frequency, TF over GST control); with ELF3, 1.04 fold enrichment (6-mer frequency, TF over GST control).

Values taken from publication PMC7862700, “An all-to-all approach to the identification of sequence-specific readers for epigenetic DNA modifications on cytosine”.
